Out of some 5,500 compounds screened, about 2,000 (36%) were called active. Another 18% or so got no clear call; they are omitted. Cut-off read from the data, not from the text of the source: active = normalized growth mostly below about 0.91 (no sharp cut-off); inconclusive = no clear call, values can overlap the other calls; inactive = mostly above about 0.92. This is one part of the list.
Assay: chemical genetic growth profiling, strain panel (AID 1159580);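 note: tested at 20 µM; growth read once vehicle control cultures reached saturation at 30 °C; 1 = growth at the plate median or of vehicle wells; lower values mean less growth of the strain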
Settings: S. cerevisiae deletion strains, growth OD
[1] = locus YAL013W, strain DEP1, active compounds read low
[2] = locus YBR229C, strain ROT2, active compounds read low
[3] = locus YDL101C, strain DUN1, active compounds read low
[4] = locus YDL134C, strain PPH21, active compounds read low
[5] = locus YDR150W, strain NUM1, active compounds read low
[6] = locus YEL061C, strain CIN8, active compounds read low
[7] = locus YGR078C, strain PAC10, active compounds read low
[8] = locus YGR229C, strain SMI1, active compounds read low
[9] = locus YHR030C, strain SLT2, active compounds read low
[10] = locus YHR087W, strain rtc3, active compounds read low
[11] = locus YJR043C, strain POL32, active compounds read low
[12] = locus YJR075W, strain HOC1, active compounds read low
[13] = locus YLR039C, strain RIC1, active compounds read low
[14] = locus YLR058C, strain SHM2 (second series), active compounds read low
[15] = locus YLR085C, strain ARP6, active compounds read low
[16] = locus YLR262C, strain YPT6, active compounds read low
[17] = locus YML094W, strain GIM5, active compounds read low
[18] = locus YMR219W, strain ESC1, active compounds read low
[19] = locus YMR263W, strain SAP30, active compounds read low
[20] = locus YNL153C, strain GIM3, active compounds read low
[21] = locus YNL298W, strain CLA4 (second series), active compounds read low
[22] = locus YNL322C, strain KRE1, active compounds read low
[23] = locus YNR030W, strain Alg12, active compounds read low
[24] = locus YPL055C, strain LGE1, active compounds read low
[25] = locus YPL241C, strain CIN2, active compounds read low
[26] = locus YPR135W, strain CTF4, active compounds read low

Measured: normalized growth

COc1ccc(/C=N\NC(=O)CC#N)cc1OC
inactive: [1] 1 | [2] 1 | [3] 1.04 | [4] 0.999 | [5] 1.04 | [6] 0.985 | [7] 0.998 | [8] 1 | [9] 1.05 | [10] 0.996 | [11] 1.01 | [12] 1.01 | locus YKL190W, strain CNB1, active compounds read low 1 | [13] 1 | [14] 1.04 | [15] 0.957 | [16] 1.01 | [17] 0.998 | [18] 0.997 | [19] 1.04 | locus YNL128W, strain TEP1, active compounds read low 1.01 | [20] 1.03 | [21] 1.02 | [22] 1 | [23] 0.998 | [24] 1.15 | [25] 1.01 | [26] 1.29

COc1ccc(/C(C#N)=C/c2ccc(OC)c(OC)c2)cc1
active: [9] 0.548 | [13] 0.717 | [15] 0.768 | [16] 0.741
inactive: [1] 0.953 | [2] 0.98 | [3] 0.985 | [4] 0.949 | [5] 0.951 | [6] 0.961 | [7] 0.968 | [8] 0.972 | [10] 0.962 | locus YJL187C, strain SWE1, active compounds read low 1 | [11] 0.964 | [12] 0.95 | [14] 0.998 | [17] 0.933 | [18] 0.998 | [19] 0.953 | [20] 0.969 | [21] 0.936 | [22] 0.994 | [23] 0.925 | [24] 0.9 | [25] 0.933 | [26] 0.698

— PubChem BioAssay AID1159580 (chemical genetic matrix, 2015)
